{"source": "the supplement of paper PMC3334620", "note": "In all, about 33,000 sequences were measured (“E-score (-0.5 to 0.5)”: median about -0.016, highest 2% from about 0.31 on). This excerpt belongs to a sample that is enriched for the highest values.", "data": [{"target": "Cst6 (UniProt P40535)", "sequence (P40535 whole entry, the tested form may be a part)": "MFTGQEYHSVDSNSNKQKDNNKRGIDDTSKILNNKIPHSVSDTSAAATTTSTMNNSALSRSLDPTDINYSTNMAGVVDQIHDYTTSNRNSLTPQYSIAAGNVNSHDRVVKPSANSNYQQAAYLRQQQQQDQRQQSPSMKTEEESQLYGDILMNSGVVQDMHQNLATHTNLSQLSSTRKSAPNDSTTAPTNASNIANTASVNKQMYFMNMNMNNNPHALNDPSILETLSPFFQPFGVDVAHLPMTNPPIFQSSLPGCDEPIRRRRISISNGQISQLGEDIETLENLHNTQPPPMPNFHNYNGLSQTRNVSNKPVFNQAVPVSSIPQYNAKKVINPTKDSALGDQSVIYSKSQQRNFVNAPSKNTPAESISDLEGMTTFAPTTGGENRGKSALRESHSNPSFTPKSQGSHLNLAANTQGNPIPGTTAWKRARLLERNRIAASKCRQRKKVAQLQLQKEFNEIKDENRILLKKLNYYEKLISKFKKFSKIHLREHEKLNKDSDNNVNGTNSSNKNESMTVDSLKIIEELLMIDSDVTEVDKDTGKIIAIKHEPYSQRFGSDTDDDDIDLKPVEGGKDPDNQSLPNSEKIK", "assay": "PBM E-score (8-mer binding enrichment) (E-score (-0.5 to 0.5)); higher = stronger / more preferred TF binding", "conditions": "protein concentration: 200 nM; construct: GST-DNA-binding domain", "procedure": "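Universal 'all 10-mer' protein binding microarrays (Agilent AMADID 015681) probed with GST-tagged S. cerevisiae TFs (full-length or DBD) made by in vitro transcription/translation (PURExpress), about 100-200 nM. Bound TF was detected with fluorescent anti-GST. Each ungapped 8-mer (which stands for itself and its reverse complement) is scored by the PBM enrichment score (E-score), a modified Wilcoxon-Mann-Whitney statistic from -0.5 to +0.5, computed with the Universal PBM Analysis Suite. Scale: above 0.35 generally sequence-specific binding.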", "values": [{"sequence": "GCTATACC", "PBM E-score": -0.19}, {"sequence": "AGGAGACA", "PBM E-score": -0.0509}, {"sequence": "CGTCACAG", "PBM E-score": 0.424}, {"sequence": "CTGACCTA", "PBM E-score": -0.0164}, {"sequence": "CGCGGCAC", "PBM E-score": 0.324}, {"sequence": "GATGATCC", "PBM E-score": 0.00428}, {"sequence": "GTGCATCA", "PBM E-score": 0.0738}, {"sequence": "TATATTAA", "PBM E-score": 0.336}, {"sequence": "GGAAGGCC", "PBM E-score": -0.136}, {"sequence": "CTCATCGA", "PBM E-score": -0.0055}, {"sequence": "AGAGCCCA", "PBM E-score": -0.263}, {"sequence": "ATACGTAT", "PBM E-score": 0.376}, {"sequence": "ACGCCCGT", "PBM E-score": -0.0034}, {"sequence": "ACAGATCC", "PBM E-score": 0.0419}, {"sequence": "GGACGGAA", "PBM E-score": -0.119}, {"sequence": "CGTTAGAA", "PBM E-score": 0.101}, {"sequence": "AGGGCTTG", "PBM E-score": -0.0617}, {"sequence": "CATTTAGA", "PBM E-score": 0.136}, {"sequence": "GCCATGAC", "PBM E-score": 0.284}, {"sequence": "CTAGCTAG", "PBM E-score": -0.074}, {"sequence": "GGAAGAGA", "PBM E-score": -0.106}, {"sequence": "GATGACCA", "PBM E-score": 0.101}, {"sequence": "ACGTTATC", "PBM E-score": 0.269}, {"sequence": "AACAATAT", "PBM E-score": 0.37}, {"sequence": "TTACGCAA", "PBM E-score": 0.438}, {"sequence": "CAAATAAC", "PBM E-score": 0.37}, {"sequence": "TCAGGGAA", "PBM E-score": -0.141}, {"sequence": "CATACATG", "PBM E-score": 0.0541}, {"sequence": "GACCAAAC", "PBM E-score": 0.0333}, {"sequence": "CGACTAAC", "PBM E-score": -0.0525}, {"sequence": "CATCATGC", "PBM E-score": 0.362}, {"sequence": "ACTAAGAG", "PBM E-score": -0.0881}, {"sequence": "CAAACTCA", "PBM E-score": 0.0635}, {"sequence": "AATTATCG", "PBM E-score": 0.316}, {"sequence": "TAACAAAA", "PBM E-score": 0.353}, {"sequence": "ATGTCACA", "PBM E-score": 0.375}, {"sequence": "ATATGACA", "PBM E-score": 0.304}, {"sequence": "CATTCGTC", "PBM E-score": 0.148}, {"sequence": "AGACGTCT", "PBM E-score": -0.207}, {"sequence": "ACGGGGCC", "PBM E-score": 0.00152}, {"sequence": "GAGCACCA", "PBM E-score": -0.219}, {"sequence": "GCGCGCGA", "PBM E-score": 0.0433}, {"sequence": "AAGTTAAT", "PBM E-score": 0.213}, {"sequence": "AAGCGTGA", "PBM E-score": 0.141}, {"sequence": "ACTCGTCC", "PBM E-score": -0.094}, {"sequence": "CGCATAAG", "PBM E-score": 0.102}, {"sequence": "TCACGTAA", "PBM E-score": 0.415}, {"sequence": "AGGGCACC", "PBM E-score": -0.282}, {"sequence": "CATGTCAC", "PBM E-score": 0.36}, {"sequence": "GAGGATTA", "PBM E-score": -0.125}, {"sequence": "AACACAAA", "PBM E-score": 0.0222}, {"sequence": "GTGACACA", "PBM E-score": 0.322}, {"sequence": "AATGCGGC", "PBM E-score": 0.266}, {"sequence": "GAAAAAAA", "PBM E-score": 0.258}, {"sequence": "CTTCCTCC", "PBM E-score": -0.235}, {"sequence": "AAATGATC", "PBM E-score": 0.0366}, {"sequence": "AACGGCAG", "PBM E-score": 0.134}, {"sequence": "CAACGTAG", "PBM E-score": 0.0788}, {"sequence": "ATTCTGGA", "PBM E-score": 0.122}, {"sequence": "CACAGTGG", "PBM E-score": -0.124}, {"sequence": "CTTTAGGA", "PBM E-score": -0.0677}, {"sequence": "ATACGTAG", "PBM E-score": 0.186}, {"sequence": "AATCGGGT", "PBM E-score": 0.191}, {"sequence": "CTTGTTAC", "PBM E-score": 0.0412}, {"sequence": "CGCATCCG", "PBM E-score": -0.0682}, {"sequence": "ACGAACAC", "PBM E-score": 0.138}, {"sequence": "ACGCGGCA", "PBM E-score": 0.28}, {"sequence": "ACGACGGA", "PBM E-score": 0.0762}, {"sequence": "AGAAAAGA", "PBM E-score": 0.112}, {"sequence": "CGATGACC", "PBM E-score": 0.0541}, {"sequence": "ATTATAAT", "PBM E-score": 0.259}, {"sequence": "ATAATTAA", "PBM E-score": 0.322}, {"sequence": "ACTCAAAC", "PBM E-score": 0.158}, {"sequence": "CATTGCGC", "PBM E-score": 0.0683}, {"sequence": "ATACGTAA", "PBM E-score": 0.463}, {"sequence": "CCTCTCCC", "PBM E-score": -0.367}, {"sequence": "CCGTAAGG", "PBM E-score": -0.113}, {"sequence": "CTAATTTA", "PBM E-score": 0.321}, {"sequence": "GCAGCCGA", "PBM E-score": -0.053}, {"sequence": "GGTGACGA", "PBM E-score": 0.463}, {"sequence": "GCCGTCAA", "PBM E-score": 0.0714}, {"sequence": "AAACTAGT", "PBM E-score": 0.062}, {"sequence": "CAGACATA", "PBM E-score": 0.131}, {"sequence": "ACAAGTTG", "PBM E-score": -0.0486}, {"sequence": "CTCGTCAA", "PBM E-score": 0.0507}, {"sequence": "CAACCAAG", "PBM E-score": 0.0364}, {"sequence": "ACGTTACC", "PBM E-score": 0.179}, {"sequence": "TCACGGCA", "PBM E-score": 0.224}, {"sequence": "GGGACATA", "PBM E-score": -0.0929}, {"sequence": "CTCCAGAC", "PBM E-score": -0.158}, {"sequence": "CACTGACC", "PBM E-score": -0.133}, {"sequence": "ATGACGTC", "PBM E-score": 0.497}, {"sequence": "ATACAGGC", "PBM E-score": -0.121}, {"sequence": "TACACAAA", "PBM E-score": 0.311}, {"sequence": "ATTTGACA", "PBM E-score": 0.173}, {"sequence": "ACTTGCCC", "PBM E-score": -0.215}, {"sequence": "CTGACGCA", "PBM E-score": 0.332}, {"sequence": "GAGTCAAC", "PBM E-score": -0.0954}, {"sequence": "CGTACGGA", "PBM E-score": 0.168}, {"sequence": "CATGACGC", "PBM E-score": 0.455}, {"sequence": "AATTGTTG", "PBM E-score": 0.0795}, {"sequence": "AAATAATA", "PBM E-score": 0.287}, {"sequence": "CATGAGGG", "PBM E-score": -0.142}, {"sequence": "AACAAGAA", "PBM E-score": 0.237}, {"sequence": "GGAGATCA", "PBM E-score": -0.0624}, {"sequence": "ATTACATC", "PBM E-score": 0.433}, {"sequence": "ATGACGGA", "PBM E-score": 0.417}, {"sequence": "AACCTACG", "PBM E-score": -0.043}, {"sequence": "CTCACATC", "PBM E-score": 0.0865}, {"sequence": "CCGTAAAA", "PBM E-score": 0.0767}, {"sequence": "GTCTGGGA", "PBM E-score": -0.281}, {"sequence": "AGTAATCA", "PBM E-score": 0.116}, {"sequence": "ATTACAAC", "PBM E-score": 0.226}, {"sequence": "CTTTAATA", "PBM E-score": 0.201}, {"sequence": "TCGAACCA", "PBM E-score": -0.0349}, {"sequence": "AGACGTAC", "PBM E-score": -0.0375}, {"sequence": "TCGACACA", "PBM E-score": 0.108}, {"sequence": "AATATGAT", "PBM E-score": 0.233}, {"sequence": "ACACACAG", "PBM E-score": 0.107}, {"sequence": "CTCGGTTA", "PBM E-score": 0.0295}, {"sequence": "GATCATGC", "PBM E-score": -0.137}, {"sequence": "CCGGGCGC", "PBM E-score": -0.213}, {"sequence": "TGGATCAA", "PBM E-score": 0.125}, {"sequence": "CATGACCG", "PBM E-score": 0.0772}, {"sequence": "GATTACAC", "PBM E-score": 0.171}, {"sequence": "CCGGCACG", "PBM E-score": -0.1}, {"sequence": "GATATGAC", "PBM E-score": 0.273}, {"sequence": "CCGGCGCC", "PBM E-score": 0.14}, {"sequence": "AAATATCA", "PBM E-score": 0.139}, {"sequence": "CTGCATCC", "PBM E-score": -0.101}, {"sequence": "AACGTCAG", "PBM E-score": 0.371}, {"sequence": "CCCGCGGC", "PBM E-score": 0.109}, {"sequence": "GATGACTA", "PBM E-score": 0.171}, {"sequence": "GAGCAAAA", "PBM E-score": 0.0129}, {"sequence": "ACAAAAAT", "PBM E-score": 0.279}, {"sequence": "CGACCCCG", "PBM E-score": -0.235}, {"sequence": "CGGCGTCA", "PBM E-score": 0.34}, {"sequence": "AGCTACTC", "PBM E-score": -0.274}, {"sequence": "AATGAAAT", "PBM E-score": 0.37}, {"sequence": "GCGTCAGC", "PBM E-score": 0.15}, {"sequence": "ATGTCACG", "PBM E-score": 0.396}, {"sequence": "CAGACCCC", "PBM E-score": -0.316}, {"sequence": "AGTCATAG", "PBM E-score": 0.0637}, {"sequence": "ATCAAATA", "PBM E-score": 0.0992}, {"sequence": "AGGATGTG", "PBM E-score": -0.232}, {"sequence": "GGTCACAC", "PBM E-score": -0.0298}, {"sequence": "AAGCGTCG", "PBM E-score": -0.151}, {"sequence": "TCCCTCGA", "PBM E-score": -0.205}, {"sequence": "CAGGGAAG", "PBM E-score": -0.244}, {"sequence": "ATAAATTA", "PBM E-score": 0.373}, {"sequence": "AGGTGACC", "PBM E-score": 0.046}, {"sequence": "GTGATGGA", "PBM E-score": 0.0419}, {"sequence": "ATGAGACG", "PBM E-score": -0.0685}, {"sequence": "ATAATAAT", "PBM E-score": 0.238}, {"sequence": "CCGTCCCC", "PBM E-score": -0.289}, {"sequence": "GATGATTA", "PBM E-score": 0.2}, {"sequence": "ACGAAACT", "PBM E-score": 0.0946}, {"sequence": "GTCTCTTA", "PBM E-score": -0.00905}, {"sequence": "ATATTACC", "PBM E-score": 0.248}, {"sequence": "GACATCCC", "PBM E-score": -0.0212}, {"sequence": "TGACGGAA", "PBM E-score": 0.432}, {"sequence": "CTTTAAGC", "PBM E-score": 0.0326}, {"sequence": "AGTAATAG", "PBM E-score": 0.211}, {"sequence": "CGACCTCA", "PBM E-score": 0.0422}, {"sequence": "ATACGTCA", "PBM E-score": 0.494}, {"sequence": "CGCCAGCC", "PBM E-score": -0.193}, {"sequence": "CATTCTGC", "PBM E-score": 0.0305}, {"sequence": "CCACGTCC", "PBM E-score": -0.214}, {"sequence": "AGTCAATA", "PBM E-score": 0.0835}, {"sequence": "ACGTATTA", "PBM E-score": 0.33}, {"sequence": "TATGACGA", "PBM E-score": 0.424}, {"sequence": "ACGACCGT", "PBM E-score": -0.238}, {"sequence": "GTATACCA", "PBM E-score": -0.051}, {"sequence": "GTCCCATA", "PBM E-score": -0.14}, {"sequence": "GACGAAAA", "PBM E-score": 0.329}]}]}
